Calls of active or inactive are those of the source. No rule for the calls is given here. Where a SMILES comes first, the peptide text is derived from it. The star is where a group is joined. Boc = CC(C)(C)OC(=O)*
biological target: Pantothenate synthetase (Mycobacterium tuberculosis (strain ATCC 25618 / H37Rv)) (UniProt P9WIL5); experiment: Coupled enzyme confirmation of inhibitors against recombinant Mtb PanC (AID 375); details: coupled enzyme assay; at 10 µM, active compounds read high;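 also: 0% = full reaction with vehicle and 100% = no enzyme background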
Sequence (P9WIL5 whole entry, looked up): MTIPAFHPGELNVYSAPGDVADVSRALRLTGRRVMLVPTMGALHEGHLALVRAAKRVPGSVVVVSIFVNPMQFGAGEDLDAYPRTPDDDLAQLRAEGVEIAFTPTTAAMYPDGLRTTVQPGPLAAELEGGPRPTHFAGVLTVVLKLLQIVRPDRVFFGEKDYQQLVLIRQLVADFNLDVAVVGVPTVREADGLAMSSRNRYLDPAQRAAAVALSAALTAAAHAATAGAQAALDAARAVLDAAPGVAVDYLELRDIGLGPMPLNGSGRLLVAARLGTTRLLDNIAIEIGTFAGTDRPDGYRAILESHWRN

| SMILES | inhibition |
| --- | --- |
| O=C(CN1CCN(Cc2ccccc2)CC1)NCC1COc2ccccc2O1 (centres undefined) | 0% (inactive) |
| O=C(Nc1cnn(Cc2ccc(Cl)cc2Cl)c1)c1noc2c1CCCC2 | 4% (inactive) |
| COc1cc2c(cc1OC)-c1cc(OCc3cccnc3)nc(=O)n1CC2 | 12% (inactive) |
| CCOc1ccc(NC(=O)CN(C)S(=O)(=O)c2cccs2)cc1 | 13% (inactive) |
| CNC(=O)c1c(O)c2cccc3c2n(c1=O)CC3 | 1% (inactive) |
| COc1cc(C2c3c(n[nH]c3C)C(=O)N2c2ccc(C)cc2)ccc1O (centres undefined) | 0% (inactive) |
| COc1ccc(-n2c(N)c(C(=O)NCc3ccco3)c3nc4ccccc4nc32)c(OC)c1 | 4% (inactive) |
| CCOC(=O)CSc1ncnc2c1cnn2-c1ccc(C)cc1 | 15% (inactive) |
| Cn1nnnc1SCC(=O)N1CCN(c2cccc(Cl)c2)CC1 | 2% (inactive) |
| COc1ccc(N(CC(=O)O)S(=O)(=O)c2ccc(OC)c(OC)c2)cc1 | 5% (inactive) |
| COc1ccc(OCCOC(=O)c2cccs2)cc1 | 0% (inactive) |
| CCCCOc1ccc(C(=O)Nc2ccc(N3CCN(C(=O)C(C)C)CC3)cc2)cc1 | 6% (inactive) |
| Fc1ccc(C2C3=C(Nc4ncnn42)c2ccccc2OC3c2ccncc2)cc1 (centres undefined) | 0% (inactive) |
| Cc1ccc(C)c(C(=O)CC2(O)C(=O)Nc3ccccc32)c1 (centres undefined) | 5% (inactive) |
| Cc1ccc(-n2nc3cc(Cl)c(NC(=O)c4ccco4)cc3n2)cc1 | 3% (inactive) |
| CCn1cc(C(=O)O)c(=O)c2cc(F)c(N3CCNCC3)nc21 | 6% (inactive) |
| CCOC(=O)c1nnc(-c2ccccc2)o1 | 2% (inactive) |
| Cc1ccc(CSc2nc3c(c(=O)[nH]2)CCC3)cc1 | 1% (inactive) |
| CCN(CC)c1ccc(NC(=O)c2nc3nc(C)cc(C(F)F)n3n2)cc1 | 0% (inactive) |
| COc1ccc(-c2cc(C(F)F)n3ncc(C(=O)NCC4CCCO4)c3n2)cc1 (centres undefined) | 4% (inactive) |

| SMILES | inhibition |
| --- | --- |
| CN1CCN(c2ccc(Cl)cc2NC(=O)c2cccc(S(=O)(=O)N(C)C)c2)CC1 | 1% (inactive) |
| CC(C)(C)OC(=O)N1CCCC1C(=O)NC(Cc1ccccc1)C(=O)O (stereo not drawn) (Boc-Pro-Phe-OH; configuration not given here) | 4% (inactive) |
| Cc1cc(C(=O)CN2C(=O)c3ccccc3C2=O)c(C)n1Cc1cccs1 | 0% (inactive) |
| CCOc1ccccc1NC(=O)N1C2CCCC1CC(NC(=O)C1CC1)C2 (centres undefined) | 6% (inactive) |
| CCn1c(=O)c(C(=O)NCc2ccc(OC)cc2)c(O)c2ccccc21 | 3% (inactive) |
| Cc1c(C2Nc3ccccc3NC3=C2C(=O)CC(C)(C)C3)cnn1C (centres undefined) | 2% (inactive) |
| CC(C)C[C@H]1C(=O)N2CCC[C@H]2[C@]2(O)O[C@](NC(=O)[C@@H]3C=C4c5cccc6[nH]c(Br)c(c56)CC4N(C)C3)(C(C)C)C(=O)N12 (some centres undefined) | 4% (inactive) |
| O=C(C1CCCO1)N1CCN(S(=O)(=O)c2ccccc2)CC1 (centres undefined) | 0% (inactive) |
| CCn1c(SCc2nc(-c3cccs3)no2)nnc1-c1c[nH]c2ccccc12 | 0% (inactive) |
| COc1cccc(N2CCN(CC(=O)Nc3nnc(-c4ccccc4)s3)CC2)c1 | 3% (inactive) |
| COc1cc(NC(=O)c2nccnc2C(=O)O)cc(OC)c1 | 5% (inactive) |
| COc1cccc(C(c2nnnn2Cc2ccccc2)N2CCN(C(=O)c3ccco3)CC2)c1OC (centres undefined) | 4% (inactive) |
| CCOCC(=O)Nc1c(C(=O)Nc2ccc(OC)cc2OC)oc2ccccc12 | 0% (inactive) |
| CC1CCc2c(sc(N)c2C(N)=O)C1 (centres undefined) | 0% (inactive) |
| COc1ccc(NC(=O)Cn2nnc(-c3ccccc3N)n2)cc1OC | 0% (inactive) |
| Cc1nc(CNS(=O)(=O)c2cc(C)c(C)cc2C)cs1 | 1% (inactive) |
| CCOC(=O)CN1CC23C=CC(O2)C(C(=O)NCc2ccc(F)cc2)C3C1=O (centres undefined) | 0% (inactive) |
| Oc1c(Cl)cc(Cl)cc1CNc1ccc(Br)cn1 | 4% (inactive) |
| CCOc1ccc(CCNc2nc3c(c(=O)n(C)c(=O)n3C)n2CC)cc1OCC | 0% (inactive) |

From PubChem BioAssay
